Rin1 Abl inh: inhibitors of Rin1-Abl protein binding, primary screen, biochemical, TR-FRET. Tyrosine-protein kinase ABL1 (Homo sapiens) + Ras and Rab interactor 1 (Homo sapiens), …. inhibition, % at 7.35 µM. 360,000 tested, 0.4% active. AID 588664, 2011; in the data active = inhibition above about 5%, passing the limit was not always enough
Calb FLC: C. albicans growth inhibition with fluconazole, primary screen, CaCi-2 strain, Alamar Blue fluorescence; 300,000 tested, 0.57% active; growth inhibition, % (no concentration beside the values); AID 1979, 2009; C. albicans CaCi-2 (fluconazole-resistant clinical isolate) + fluconazole, 48 h;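 active = growth inhibition above about 58% in most replicates, limit read from the data, passing the limit was not always enough; inconclusive = exactly half the replicates above a set limit; inactive = most replicates below a set limit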;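 note: all wells also contain fluconazole at 8 µg/ml as a sub-toxic cotreatment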
Fh CTSL1 inh: Fasciola hepatica cathepsin L1 inhibitors, primary screen, counter-screen for PFM18AAP inhibitor project, biochemical, QFRET, fluorogenic peptide substrate; 300,000 tested, 0.49% active; AID 1906, 2009; recombinant F. hepatica cathepsin L1, Z-Leu-Arg-MCA fluorescence; inhibition, % at 5.96 µM;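 active = inhibition above the mean of all tested compounds plus 3 SD, set per screening campaign, cut at about 17% in these data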
M18AAP inhibitor: PfM18AAP inhibitors, malaria aminopeptidase, primary screen, biochemical, QFRET, recombinant enzyme; inhibition, % at 7.35 µM; 290,000 tested, 1.2% active; M18 aspartyl aminopeptidase (Plasmodium falciparum 3D7); H-Glu-NHMec fluorogenic cleavage; AID 1822, 2009;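 active = inhibition above the campaign mean inhibition over all tested compounds plus 3 SD, cut at about 28% in these data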
Numbers stand for hits; n = inactive; u = inconclusive; x = no result given. The list is not random: actives were taken first. Their share in the collection is about 2.1%.

SMILES	Rin1 Abl inh	Calb FLC	Fh CTSL1 inh	M18AAP inhibitor
CCOC(=O)C(=NC1CCCCC1)NNc1cccc(C(F)(F)F)c1	n	57	n	n
O=C(COc1cccc2ccccc12)NNC(=O)CSCCO	n	n	n	31
O=C(Oc1c(Cl)cc(Cl)c2cccnc12)c1ccco1	n	101	n	n
CCCN1CCc2c(sc(NC(=O)CCS(=O)(=O)c3ccccc3)c2C(=O)OC)C1	n	n	27	n
O=C(NCc1ccccc1)/C(=C/c1ccco1)NC(=O)c1ccco1	n	n	28	n
Cc1ccc(NS(=O)(=O)c2cccc3cccnc23)cc1Cl	n	n	n	n
Cc1nn(-c2ccccc2)c(N2CCCC2)c1/C=C1\N=C(c2ccc(OC(C)C)cc2)OC1=O	n	n	74.0	n
O=C(COC(=O)c1ccc([N+](=O)[O-])s1)Nc1ccc(Cl)cn1	n	n	44	n
COCCN(CCOC)Cc1cc(=O)oc2cc(C)ccc12	n	x	x	x
CCCC1C(c2ccco2)NC(c2ccco2)CC1(C)O (centres undefined)	n	89	n	n
O=C(COC(=O)c1cc2ccccc2oc1=O)c1cccc([N+](=O)[O-])c1	n	n	n	n
Cc1ccc(C2(c3noc(CN4CCC(c5ccncc5)CC4)n3)CCCC2)cc1	n	119	n	n
COc1ccc(NC(=O)c2cc(S(=O)(=O)N3CCCCC3)ccc2OC)cc1	n	n	n	n
CC(C)c1ccc(NC(=O)Cc2cn(C)c3ccccc23)cc1	n	114	n	n
CCOc1cc(/C=C/C(=O)OCC(=O)N(CC)C2CCS(=O)(=O)C2)cc(Cl)c1OC (centres undefined)	n	x	x	x
COc1ccc2[nH]c(=O)c(C(c3nnnn3C3CCCCC3)N3CCN(C)CC3)cc2c1 (centres undefined)	n	n	n	n
Nc1nsc2ccccc12	n	87	n	n
COc1cc(C=O)cc(OC)c1OS(=O)(=O)c1ccc(NC(C)=O)cc1	n	n	n	n
C/C(=C\C(=O)Nc1cscc1C)C(=O)O	n	n	n	n
COC(=O)C(NC(=O)CN1C(=O)c2ccccc2C1=O)c1ccc(O)c(OC)c1 (centres undefined)	n	n	17	n
N#Cc1ccc(NC(=O)COC(=O)C2CCC2)cc1	n	x	x	x
CCCCC(=O)N(C)c1c(CC)nc2c(OCc3cccc(Cl)c3)cccn12	n	x	x	x
OC[C@@H]1CN(Cc2ccncc2)C[C@H](n2cnc3c(NC4CC4)ncnc32)O1	n	x	x	x
CC(=O)OC1COC(n2c(O)c(N=NC(N)=S)c3ccccc32)C(OC(C)=O)C1OC(C)=O (centres undefined)	n	n	n	n
O=C([C@@H]1CC=C[C@@H]2CCN(C3CC3)C(=O)[C@@H]21)N1CCN(c2ccccc2)CC1	n	n	n	x
SMILES	Rin1 Abl inh	Calb FLC	Fh CTSL1 inh	M18AAP inhibitor
CCOC(=O)c1c(C)[nH]c(C2=NNC(=NC3CC3)SC2)c1C	n	n	n	43.6
O=C(c1ccc(C(=O)N2CCCc3ccccc32)s1)N1CCCc2ccccc21	n	114.3	n	n
CC[n+]1c(C=C2C=C(C)OC(C)=C2)sc2ccccc21	n	108	x	n
COc1ccc(C(c2nnnn2C2CCCCC2)N2CCN(C)CC2)c(OC)c1 (centres undefined)	n	n	18	n
CC(=O)N(c1ccc2oc(=O)sc2c1)S(=O)(=O)c1ccccc1	n	n	n	29
CCN(CC)c1nc(-c2ccccn2)nc(-c2ccccc2)c1C#N	n	103	n	n
CC1(C)Cc2c(c(N3CCOCC3)nc3sc4c(=O)[nH]cnc4c23)CS1	n	n	n	n
Oc1c(CN2CCOCC2)ccc2ccccc12	n	n	x	n
Cc1cc(O)c(CN(C)C)c2c1C(=O)/C(=C/c1ccco1)O2	n	n	n	31
CC(=O)OCC1CC(COC(C)=O)C(COC(C)=O)CC1COC(C)=O (centres undefined)	n	x	x	x
CC(C)n1[nH]c2ccccc2c1=O	n	x	x	x
NC(=O)c1nsc(C(=O)N(CC(=O)NC2CCCC2)c2cccc(C(F)(F)F)c2)c1N	n	n	20	n
COc1cc(NC(=S)N2CCN(S(=O)(=O)c3ccccc3)CC2)cc(OC)c1	n	122	x	n
CC(C)Oc1ccc(N2CC(C(=O)Nc3ccc4c(c3)OCO4)CC2=O)cc1 (centres undefined)	n	n	n	n
COCCNC(=O)C1CCCN(C(=O)c2cc(C)n(C(C)(C)C)n2)CC1 (centres undefined)	n	x	x	x
CCOC(=O)C(=NC1CCS(=O)(=O)C1)NNc1ccc(Br)cc1 (centres undefined)	n	112	n	n
Cc1cc(C)c2c(ccc3ccccc32)n1	n	x	x	x
O=C(CCl)N(c1ccc(Cl)cc1)c1c[nH]c2ccccc12	n	113	n	n
Cc1c(N(C)S(=O)(=O)c2cc(C(=O)Nc3ccccn3)ccc2Cl)c(=O)n(-c2ccccc2)n1C	n	n	n	x
CC(C)n1c(=O)[nH]c2ccccc21	n	n	n	n
CC(C)Cc1nnc(NC(=O)CN2C(=O)NC3(CCCC3)C2=O)s1	n	n	n	x
O=C(Nc1ccc(NC(=O)c2cccs2)cc1)c1cccs1	n	u	n	n
Cc1cc(C)c(NS(=O)(=O)c2cccc3cccnc23)c(C)c1	n	73	n	n
Cc1ccc(SCC(=O)OCC(=O)NCc2cccs2)cc1	n	n	n	x
Cc1ccc(NC(=O)NNC(=O)c2ccccc2)cc1	n	n	n	n
SMILES	Rin1 Abl inh	Calb FLC	Fh CTSL1 inh	M18AAP inhibitor
COc1ccccc1NS(=O)(=O)c1cc(NC(=O)c2ccccc2C)ccc1N1CCOCC1	n	x	x	x
NC1=C(Br)C(=O)c2ccccc2C1=O	n	n	35	n
O=CN1CCN(C(=O)c2ccc(-c3nc4ccccc4s3)s2)CC1	n	n	26	n
Cc1ccccc1/C=C1\SC(=S)N(/N=C/c2cc([N+](=O)[O-])ccc2O)C1=O	n	84.8	n	n
O=C1CSC(=S)N1/N=C/c1ccc(O)c(O)c1O	30	n	n	68
O=C(CN1CCN(CC(=O)Nc2ccc(F)cc2)CC1)NCC1(N2CCOCC2)CCCCC1	n	x	x	x
CC(C)NC[C@H](O)COc1cccc2[nH]ccc12	n	n	86	x
O=C(CN1C(=O)NC(CCc2ccccc2)C1=O)Nc1ccc(F)c(F)c1F (centres undefined)	n	x	x	x
Cc1ccc(-c2ncns2)cc1	n	n	n	n
CCOc1ccc(Br)cc1S(=O)(=O)NCc1ccncc1	n	n	n	n
Cc1c(C#N)c(=O)c(-[n+]2ccccc2)c([S-])n1-c1ccc(Cl)cc1	n	n	n	n
CC(NC(=O)Nc1ccc(O)cc1)(C(F)(F)F)C(F)(F)F	n	n	n	n
CCN(CC)c1ccc(NS(=O)(=O)c2ccc3c(c2)oc(=O)n3C)c(C)c1	n	n	n	29.3
Cc1ccc(NC(=O)CCCCCNS(=O)(=O)c2ccc(C)cc2)cc1	n	n	n	n
CCc1ccc(-n2c(=O)c3ccccc3n3c(=S)[nH]nc23)cc1	n	n	n	n
